Active and inactive are the calls of the source.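 The calls were made as follows: active = lowers cyclin D1 in cells by half at 5 µM or less; inconclusive = half-effect dose above 5 µM but under 10 µM; inactive = half-effect dose of 10 µM or more.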
Test: qHTS for Inhibitors of Ubiquitin-specific Protease USP2a Using CHOP2 as the Reporter: Cyclin D1 Western Blot
Conditions: HCT116 cyclin D1 western blot
Text: Homeostasis of cellular proteins is maintained through a combination of synthesis and degradation. The pathway that accounts for the majority of protein degradation is the ubiquitin-proteasomal pathway. Ubiquitin (Ub) is highly conserved in all cells and the generation of a multi-Ub chain typically targets proteins for degradation by the proteasome. However, ubiquitination is highly reversible and dynamic. Deubiquitination, the reverse process, is catalyzed through the action of enzymes referred to as isopeptidases or deubiquitinating enzymes (DUBs). This group of enzymes is collectively responsible for maintaining adequate pools of free ubiquitin and regulating the ubiquitination status of cellular proteins. The class of DUBs referred to as the ubiquitin-specific proteases (USP) family functions endoproteolytically to cleave Ub chains from a wide range of protein substrates. USP2a deubiquitinates fatty acid synthase (FASN) which has recently been identified as an emerging oncology target. […] To further visualize and quantitate the effect of compounds on cell proliferation, a colony forming or clonogenic assay was performed in 6-well plates using HCT116 cells. […] The colonies were visualized on the Typhoon imager (GE) using Cy5 detection, and quantitated with the associated software. […]
. […] Protein levels were quantified using ImageJ.
For Cc1ccc(S(=O)(=O)Nc2cc(C(F)(F)F)ccc2C(=O)Nc2nc(-c3ccccc3)cs2)cc1, the Potency was 970 nM (active).

From PubChem BioAssay AID652251 (National Center for Advancing Translational Sciences (NCATS), 2013)
